# Compounds without any hit were thinned out: in the full panel of roughly 83,000, 20% have a hit.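 Testing used 96-well plates and a 48-hour single-concentration exposure. Example: -40 means 40% of the starting cells died.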 A number with no mark means an inactive call. Calls of active or inactive are those of the source. The calls were made as follows: active = growth percent below 10; inactive = the rest.
# Key:
# Test in all cases: NCI-60 one-dose screen, 48 h (100 = growth as untreated, 0 = no growth, -100 = all killed)
# Details in all cases: 10 µM unless noted
# NCI-H23 lung = system: NCI-H23 lung
# NCI-H226 lung = system: NCI-H226 lung
# NCI-H322M lung = system: NCI-H322M lung
# HOP-62 NSCLC = system: HOP-62 NSCLC
# NCI-H522 lung = system: NCI-H522 lung
# A549/ATCC NSCLC = system: A549/ATCC NSCLC
# 786-0 renal = system: 786-0 renal
# COLO 205 colon = system: COLO 205 colon
# DU-145 prostate = system: DU-145 prostate
# K-562 leukemia = system: K-562 leukemia
# MALME-3M melanoma = system: MALME-3M melanoma
# MDA-MB-231 breast = system: MDA-MB-231 breast
# RXF 393 renal = system: RXF 393 renal
# SF-268 CNS = system: SF-268 CNS
# SF-295 CNS = system: SF-295 CNS
# SF-539 CNS = system: SF-539 CNS
# UACC-257 melanoma = system: UACC-257 melanoma
# M14 melanoma = system: M14 melanoma
# HOP-92 NSCLC = system: HOP-92 NSCLC
Structure (SMILES),growth (NCI-H23 lung),growth (NCI-H226 lung),growth (NCI-H322M lung),growth (HOP-62 NSCLC),growth (NCI-H522 lung),growth (A549/ATCC NSCLC),growth (786-0 renal),growth (COLO 205 colon),growth (DU-145 prostate),growth (K-562 leukemia),growth (MALME-3M melanoma),growth (MDA-MB-231 breast),growth (RXF 393 renal),growth (SF-268 CNS),growth (SF-295 CNS),growth (SF-539 CNS),growth (UACC-257 melanoma),growth (M14 melanoma),growth (HOP-92 NSCLC)
COc1cc(Nc2ncccc2/C=C/C(=O)c2cc(OC)c(OC)c(OC)c2)cc(OC)c1OC,81.7%,82.9%,102%,92.7%,87.8%,68.8%,91.7%,75.2%,80.6%,45.5%,103%,93.3%,86%,83.3%,84.2%,78.9%,67%,86.7%,
Clc1ccc(-c2cnc3c(-c4ccnc(N5CCNCC5)c4)cnn3c2)cc1,-12.3% (active),115%,23.2%,-37.8% (active),-53.8% (active),16.7%,-70% (active),-57.7% (active),27.6%,-13.5% (active),-37.5% (active),-23.3% (active),-32.6% (active),-16.2% (active),34.9%,-82.4% (active),-60% (active),-78.8% (active),
COc1ccc(C(=O)OC2C(OC3C(O)COC(O[C@H]4C[C@H]5[C@@H]6CC=C7C[C@@H](O)CC[C@]7(C)[C@H]6CC[C@]5(C)[C@H]4[C@H](C)C(=O)CCC(C)C)C3OC(N)=O)OCC(O)C2O)cc1 (some centres undefined),23.3%,-1.18% (active),53.7%,-22.2% (active),-68.7% (active),11.3%,-59.4% (active),-58% (active),32.8%,-45.4% (active),-34.3% (active),-5.1% (active),-64.9% (active),-14.2% (active),-67.2% (active),-80% (active),-63.6% (active),-78.6% (active),
CCCCc1nc(Cl)c(C2CC(c3ccc(S(N)(=O)=O)cc3)=NN2c2ccc(C#N)cc2)[nH]1 (centres undefined),98.5%,79.6%,81.3%,90.5%,68%,94.6%,84.6%,87.8%,104%,69.5%,105%,88%,81.1%,91.9%,97.9%,99.9%,86.2%,88.1%,
COc1cc(/C=C\c2cc(/C=C\c3ccc(O)c(OC)c3)n(C(=O)Nc3ccc(C(F)(F)F)cc3)n2)ccc1O,51.3%,82.7%,82.7%,62.9%,7.32% (active),43%,20.1%,51.3%,47.6%,9.45% (active),52.3%,54.8%,22.7%,37.1%,83.4%,29%,25%,29.5%,
COc1cc(C2CC(c3ccc(Cl)cc3)=NN2C(C)=O)ccc1Oc1nc2c(c(=O)n(C)c(=O)n2C)n1C (centres undefined),84.2%,76.8%,72.9%,98.7%,92.5%,59.7%,111%,102%,65.2%,101%,100%,85.8%,86.8%,56.8%,62.6%,102%,-8% (active),67.8%,
O=C(CSc1nnc(Cc2ccccc2Nc2c(Cl)cccc2Cl)n1-c1ccccc1)N1N=C(c2ccc3ccccc3c2)CC1c1ccc(Cl)cc1 (centres undefined),96.2%,98.8%,90.7%,92.7%,66.1%,96.3%,95.9%,102%,94.3%,101%,95.4%,104%,124%,89.1%,100%,106%,117%,98.4%,
O=C(Nc1cccc(-n2ccc3c(NC(=O)c4ccccc4)nccc32)c1)c1ccc(Cl)c(Cl)c1,-31.3% (active),31.1%,-61.6% (active),-82.2% (active),,,-93% (active),-27.7% (active),-73.3% (active),,-56% (active),-53.9% (active),-92.7% (active),-55% (active),-69.8% (active),-71.2% (active),,-83.4% (active),-31.9% (active)
C#CCO[C@H]1CC[C@H](OCC#C)[C@@H]2[C@H]1[C@H]1C[C@@H]3[C@@]4(C)CCC[C@@](C)(C(=O)OC)[C@@H]4CC[C@@]23C=C1C(C)C,64.3%,81.7%,88.5%,77.5%,-66.5% (active),57.1%,-23.5% (active),83.5%,94.3%,79.7%,-41.7% (active),65%,94.9%,81.1%,92.7%,70.9%,56%,93.8%,
CCCCCCCCCCCC1=NC(C)(C)CN1CC(C)O (centres undefined),64.1%,92.8%,92.2%,60.2%,57%,85.4%,69.1%,-97.5% (active),80.1%,-44.6% (active),79%,44%,28.9%,60.1%,93.3%,63.8%,59.5%,-2.07% (active),
C=C1C(=O)O[C@H]2[C@H]1CC/C(COC(=O)NCc1cn(C)c3ccccc13)=C\CC[C@@]1(C)O[C@@H]21,38.4%,35.8%,80.6%,32.8%,,21%,-87.8% (active),-75.3% (active),-42.6% (active),-16.5% (active),-34.3% (active),-8.6% (active),-93.7% (active),24.2%,63.2%,-34.6% (active),-15% (active),-42.1% (active),
CN(C)CCCn1c(=O)c2cc([N+](=O)[O-])ccc2c2cnc3[nH]ccc3c21,58.8%,44.3%,46.3%,45.1%,17.9%,41.5%,7.2% (active),28%,50.5%,-32.4% (active),68.8%,65.5%,56.3%,45.9%,43.9%,50.9%,87.2%,67.6%,
COc1cc(C2CC(c3cccc(Nc4ccnc5cc(Cl)ccc45)c3)=NN2C=O)cc(OC)c1OC (centres undefined),4.02% (active),2.98% (active),32.5%,1.34% (active),-4.52% (active),18.4%,11.3%,-22.6% (active),-2.32% (active),19.4%,-5.46% (active),6.76% (active),-25.1% (active),25.3%,-11.6% (active),-26.3% (active),37.6%,-26.7% (active),
Cc1cc(Nc2c3ccccc3nc3ccccc23)ccc1NS(C)(=O)=O,47%,41.8%,34.3%,36.9%,,,39.8%,18.3%,29.3%,17.7%,44.1%,50%,35%,37.5%,34.4%,15%,,45.1%,-5.41% (active)
CCNCCCn1c2c(c3ccc(Cl)cc3c1=O)C(=O)c1cc(OC)cnc1-2,28.8%,-6.31% (active),45%,-18.8% (active),,25.7%,-95.4% (active),8.78% (active),-97.4% (active),-84.2% (active),74.2%,-72.6% (active),8.86% (active),-66% (active),15.5%,12%,65.9%,40%,
Nc1nc(N)c2cc(NCc3ccc(Cl)c(Cl)c3)ccc2n1,-88% (active),-74.8% (active),-79% (active),-85.6% (active),-69.8% (active),-90.2% (active),-89.7% (active),-90.7% (active),-94.8% (active),-62.2% (active),-64.9% (active),-86.8% (active),-82.7% (active),-83.2% (active),-80.5% (active),-89.9% (active),-83% (active),-84% (active),
CC(C)[C@@]12C[C@@H](OC(=O)[C@H]3CO3)[C@@](C)(O1)[C@@H]1CC[C@@H](C)[C@H]1[C@@H]2OC(=O)/C=C/c1ccccc1,88.4%,54.1%,85.4%,72%,72.2%,61.5%,91.3%,109%,102%,90.1%,87%,78.7%,59.6%,54.8%,85.2%,91.1%,68.3%,102%,

# From PubChem BioAssay (NCI)
